Screens as filed in PubChem.
An excerpt weighted towards active compounds, which were near 1.7% of everything screened.
Sa RN4220 lethal: kills Staphylococcus aureus RN4220; 330,000 compounds, 0.33% hits; S. aureus RN4220 growth, OD600, 16 h; inhibition, % (no concentration beside the values); in the data active = inhibition above about 85%;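 note: plate controls were untreated cells for no effect and reference antibiotic for full effect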
CCHFV vOTU inh: blocks the CCHF virus ovarian tumor domain protease | CCHFV vOTU protease, Pep-AMC fluorescence | inhibition, % at 11.5 µM | 370,000 compounds, 0.55% hits; in the data active = inhibition above about 30%; note: 0% = vehicle wells with enzyme and 100% = no enzyme wells
PfHsp40 yeast: compounds rescuing yeast from Plasmodium falciparum HSP40 toxicity; S. cerevisiae expressing PfHsp40, growth rescue, ATP luminescence; growth rescue, % at 12.5 µM; 340,000 compounds, 0.68% hits; AID 504582; in the data active = growth rescue above about 28%, passing the limit was not always enough; inconclusive = no clear call, values can overlap the other calls;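 note: yeast W303a lacking pdr1 and pdr3 grown in galactose medium; growth measured after three days at 30 °C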
ugtP null kill: kills S. aureus RN4220 lacking UgtP; S. aureus RN4220 ugtP deletion, OD600 growth, 16 h; growth inhibition, % (test concentration not listed); 330,000 compounds, 0.54% hits; in the data active = growth inhibition above about 68%;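 note: plate controls were untreated wells for no effect and antibiotic for full effect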
Mtb hypoxia rep: Mtb hypoxia fluorescent reporter inhibition | 300,000 compounds, 0.1% hits | fluorescence inhibition, % (concentration not given with the values) | M. tuberculosis hypoxia-regulated fluorescent reporter, fluorescence; in the data active = fluorescence inhibition mostly above about 23%, no sharp cut-off; inactive = mostly below about 17%
Vc quorum ag: induces V. cholerae light production without autoinducers. V. cholerae BH1578 lux reporter, luminescence, 6 h. activation, % at 18.7 µM. 350,000 compounds, 0.16% hits. AID 588436; in the data active = activation mostly above about 9.7%, no sharp cut-off; inconclusive = no clear call, values can overlap the other calls; inactive = mostly below about 3.7%
Starred values were filed as active, the others as inactive; i = inactive; ? = inconclusive; nt = not tested or not shown.

SMILES	Sa RN4220 lethal	CCHFV vOTU inh	PfHsp40 yeast	ugtP null kill	Mtb hypoxia rep	Vc quorum ag
CC(=O)c1cccc(N/C=C\C(=O)c2ccc(C)cc2)c1	1	20	27*	-10	0	-4
Cc1ccc(N=C2SC(C(=O)Nc3ccc(OC(F)(F)F)cc3)C(N)=C2C(=O)Nc2c(C)cc(C)cc2C)cc1 (stereo not given)	100*	30*	2	100*	8	0
Cc1cccc(NC(=S)NNC(=O)c2csc3c2CCC(C)C3)c1 (stereo not given)	11	3	104*	-10	-3	-2
CCC(NC(=O)Nc1nnc(C(F)(F)F)s1)(C(F)(F)F)C(F)(F)F	75	1	0	88*	nt	i
CCCCNc1nnc(SCC(=O)c2c(N)n(CCC)c(=O)[nH]c2=O)s1	0	-3	0	2	6	-1
COc1ccc2oc(C(=O)N(C)Cc3ccc4c(c3)OCCO4)c(C)c2c1	3	2	-2	2	0	i
O=C(CSc1ccc(-c2ccccn2)nn1)N1CCc2ccccc21	4	-7	224*	-2	8	2
COc1ccc2nc(N3C(=O)/C(=C/c4ccccc4)NC3=S)sc2c1	0	-17	-1	92*	1	0
Cc1ccc2c(c1)S/C(=C\c1cccc[n+]1C)N2CCO	1	-2	-1	0	10	i
Cc1ccc2c(c1)n([O-])c1c([n+]2=O)CCCC1	-1	10	1	11	nt	i
COc1ccc(-c2nc(N3CCCCCC3)sc2C(=O)c2ccccc2)cc1	0	6	0	73	nt	i
O=C(NN=Cc1ccc(Oc2ccccc2)cc1)c1csnn1	5	nt	nt	5	3	nt
COc1cccc(OCc2cc(C(=O)N(C)C3CC(C)(C)NC(C)(C)C3)no2)c1	-1	-6	1	-5	2	0
Cc1cc(=O)[nH]c(-n2[nH]c(C)cc2=O)n1	10	3	5	12	nt	i
O=C(NN=Cc1c(O)ccc2ccccc12)c1cccc(C(F)(F)F)c1	54	nt	nt	100*	8	nt
Cc1ccc(CONC(=O)c2ccc([N+](=O)[O-])cc2)cc1	3	3	38*	-1	5	-2
Cn1c2ccccc2c(=O)c2c(=O)n(Cc3cccc4ccccc34)cnc21	nt	4	nt	nt	nt	nt
C#CCOCCOCCOCCNc1nc(N2CCN(C(=O)C(C(C)CC)n3cc(C(N)CC(C)C)nn3)CC2)nc(N2CCN(C(=O)C(C(C)CC)n3cc(C(N)CC(C)C)nn3)CC2)n1 (stereo not given)	-1	nt	nt	-8	15	nt
Nc1cccnc1S(=O)(=O)c1ccccc1	-1	4	-1	12	6	-1
Cn1c(=O)c(C(=O)NNC(=O)c2ccc(Br)cc2)c(O)c2ccccc21	98*	3	?	100*	13	0
Cc1cccc(Cc2cnc(N3C(=N)SC(c4ccccc4)C3=O)s2)c1 (stereo not given)	32	8	0	-8	5	i
O=C(NC1CCS(=O)(=O)C1)c1ccc2c(c1)OCO2 (stereo not given)	5	6	44*	-4	5	i
CCCCc1ccc(NC(=O)CN(C)CC(=O)Nc2ccccc2Cl)cc1	-4	19	36*	-21	1	-1
COc1ccc2c(c1)OC[C@H]1[C@H]2N2C(=O)c3cc(Br)ccc3NC(=O)[C@@]2(C)[C@H]1c1ccccc1	nt	nt	333*	nt	nt	i
O=C(NNC(=O)c1cc(Cl)ccc1O)c1cccc(S(=O)(=O)N2CCOCC2)c1	11	2	475*	0	0	-6
SMILES	Sa RN4220 lethal	CCHFV vOTU inh	PfHsp40 yeast	ugtP null kill	Mtb hypoxia rep	Vc quorum ag
Cc1ccccc1-c1noc(-c2ccc(O)cc2)n1	1	14	129*	2	2	i
Cc1cc(C(=O)NN=Cc2ccc([N+](=O)[O-])s2)n[nH]1	100*	nt	nt	98*	nt	nt
COC(=O)C1=C(C)N(Cc2ccccc2)C(=NCCN2CCOCC2)NC1CCc1ccccc1 (stereo not given)	4	nt	nt	2	-5	nt
CC(C)C(=O)NNC(=O)CC(=O)Nc1ccccc1C(=O)O	3	-11	40*	-1	2	-1
NC(Cc1ccc([N+](=O)[O-])cc1)=NOC(=O)C(c1ccccc1)c1ccccc1	-3	nt	nt	8	19	nt
O=[N+]([O-])c1ccc(Sc2nc3ccccc3o2)c([N+](=O)[O-])c1	25	7	1	52	12	-1
Cc1cc(C)nc(SC(C)C(=O)NN=Cc2cccs2)n1 (stereo not given)	0	nt	nt	10	7	nt
Cn1nc(C(=O)OCC(=O)NCCc2ccccc2)c2ccccc2c1=O	3	-7	0	12	9	i
CCCCCc1ccc(-c2nnc(N)s2)cc1	11	4	1	70	2	1
COC(=O)C1=C(c2cccc3c2S(=O)(=O)c2ccccc2-3)CC2CCC1N2C(=O)N1CCOCC1 (stereo not given)	5	nt	nt	2	10	nt
CCN(CC)c1ccc(C=NNC(=O)Cc2cccs2)cc1	3	nt	nt	5	2	nt
CC(=NOCC(=O)Nn1c(C)nc2ccccc2c1=O)c1ccccc1	7	nt	nt	-3	10	nt
Cc1ccc(C=NNC(=O)c2ccoc2C)o1	7	nt	nt	1	nt	nt
COC(=O)C1=C(C)N(c2ccc(C)c(C)c2)/C(=C/c2ccc(O)cc2)C1=O	93*	-3	-1	91*	2	i
CCC(C(=O)C(C)C(O)C(C)CCc1ccc(C)c(O)c1C(=O)O)C1O[C@](CC)(C2CC[C@](O)(CC)C(C)O2)CC1C (stereo not given in full)	99*	nt	nt	90*	17	nt
O=S(=O)(NC1CCCCCCC1)OCC(Cl)(Cl)Cl	11	9	9	7	4	i
CC12CC3(C)CC(C)(C1)CC(NC(=O)N1CCCC1)(C2)C3	15	11	310*	3	nt	i
CCOC(=O)C1(C(C)(C)CC)CC(CSc2nc3ccccc3[nH]2)OC1=O (stereo not given)	9	5	69*	1	-2	i
CCOc1ccc(C(O)=C2C(=O)C(=O)N(CCOCCO)C2c2cccnc2)cc1 (stereo not given)	3	nt	nt	-1	-3	nt
CCOc1cc(N2CCOCC2)c(OCC)cc1NC(=O)C(C)C	3	-4	0	8	13	0
O=C(CNC(=O)c1ccc(F)cc1)NN=Cc1cccnc1	-1	nt	nt	10	4	nt
